TDP1 cell noCPT: qHTS for Inhibitors of human tyrosyl-DNA phosphodiesterase 1 (TDP1): qHTS in cells in absence of CPT; 420,000 compounds, 15% hits; DT40 Tdp1-/- hTDP1 cells, no CPT, ATP luminescence, 48 h; Potency, µM (highest dose often 46.2 µM), actives largely listed as inhibitors; AID 686978, 2013; note: nearly all actives have a fitted effect of over 55% in size
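Luminescent ATP content (CellTiter-Glo) served as the growth readout. Knockout chicken DT40 cells expressing human TDP1 were exposed to compounds without camptothecin for a minimum 48 hr at 37 °C.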
IL-1B inflam inh: inflammasome signaling inhibition, IL-1 beta readout | THP-1 LPS/ATP IL-1B secretion, AlphaLISA, 16 h; active compounds read low | activity change, % at 57.5 µM | 360,000 compounds, 4.7% hits; in the data active = activity change below about -50%; inconclusive = mostly about -30% to -49%
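Secreted IL-1B measured by AlphaLISA bead assay after 16 h compound exposure of THP-1 cells; compounds (final up to 57.5 uM) added 1 h before LPS (250 ng/mL) and ATP (1.25 mM) stimulation; lower signal means less secretion.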
TDP1 cell CPT: growth inhibition of DT40 Tdp1-/-;hTDP1 cells with camptothecin (screen for TDP1 inhibitors) | 420,000 compounds, 12% hits | chicken DT40 Tdp1-/-;hTDP1 cells + 20 nM CPT, ATP luminescence, 48 h | AID 686979 | Potency, µM (doses to about 46.2 µM), most hits filed as inhibitors; note: nearly all actives have a fitted effect of over 55% in size
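Chicken DT40 Tdp1-/- cells stably complemented with human TDP1 were seeded at 400 cells/well in medium containing 20 nM camptothecin, exposed to pin-transferred compounds, and grown at 37 °C for at least 48 hr. Viability was read as ATP luminescence.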
HT1080-NT tox: kills 2HG-producing HT-1080-NT fibrosarcoma cells; Potency, µM (titrated, usually from 46.1 µM), usual class: cytotoxic; HT-1080-NT fibrosarcoma viability, CellTiter-Glo ATP luminescence, 48 h; 360,000 compounds, 1.6% hits; AID 686970;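 note: NT is the 2HG producing partner of a matched IDH1 knockdown line; nearly all actives have a fitted effect of over 55% in size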
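750 cells/well, RPMI + 5% FBS; 2 h settle, compound pin-transfer, 48 h at 37 degrees C. CellTiter-Glo 10 min RT, luminescence. Normalized to DMSO and media-only wells.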
HT1080 IDH1KD tx: toxicity to HT-1080 IDH1 knockdown cells (counter line) | HT-1080 IDH1 knockdown viability, ATP luminescence, 48 h | Potency, µM (highest dose often 46.1 µM), usual class: cytotoxic | 360,000 compounds, 2% hits | AID 686971
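Assay cells: HT-1080 with IDH1 knockdown, 750 per well, RPMI/5% FBS. Exposure: 48 h at 37 °C following 2 h pre-incubation. Read: CellTiter-Glo luminescence; fitted concentration-response, curve class assigned.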
12-LOX inh: blocks human arachidonate 12S-lipoxygenase; purified 12hLO, xylenol orange hydroperoxide absorbance; 580,000 compounds, 1.1% hits; AID 1671190; Potency, µM (doses to about 108 µM), hits mostly inhibitors; P18054
Target sequence (P18054 whole entry, looked up): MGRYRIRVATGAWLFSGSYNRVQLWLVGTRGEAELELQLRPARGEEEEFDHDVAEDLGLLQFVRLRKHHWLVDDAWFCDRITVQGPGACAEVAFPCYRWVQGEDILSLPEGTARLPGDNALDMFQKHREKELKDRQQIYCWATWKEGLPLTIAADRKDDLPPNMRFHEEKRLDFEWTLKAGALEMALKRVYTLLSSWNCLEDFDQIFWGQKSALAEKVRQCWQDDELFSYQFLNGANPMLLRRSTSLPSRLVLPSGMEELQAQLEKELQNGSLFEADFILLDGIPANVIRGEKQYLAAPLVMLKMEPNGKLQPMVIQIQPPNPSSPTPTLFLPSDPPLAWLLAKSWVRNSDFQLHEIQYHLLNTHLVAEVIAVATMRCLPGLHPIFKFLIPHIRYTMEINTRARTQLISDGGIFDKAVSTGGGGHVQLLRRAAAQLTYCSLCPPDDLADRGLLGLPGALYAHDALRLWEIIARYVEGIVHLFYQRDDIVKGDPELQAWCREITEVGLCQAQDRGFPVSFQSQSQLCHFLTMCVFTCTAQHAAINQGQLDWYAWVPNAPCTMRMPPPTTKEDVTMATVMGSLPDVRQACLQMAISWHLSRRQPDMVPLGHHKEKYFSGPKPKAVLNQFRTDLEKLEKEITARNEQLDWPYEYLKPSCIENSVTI
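Purified human 12hLO (150 nM final) in 25 mM Hepes, 0.01% Triton X-100, pH 7.0 was preincubated 15 min at room temperature with compound. Then 40 uM arachidonic acid was added, 30 min. Hydroperoxide was read by Fe-XO absorbance ratio 573/405 nm.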
Hits are given with their value; . = inactive; ? = inconclusive; / = no result given; [ ] = remark or other dose. The entries come from a sample that favours hits as a whole. Unless noted, calls come from the whole dose curve; as a rule, active = well fitted curve in the direction sought with a large enough effect; inconclusive = small, poorly fitted or top-dose-only effect, or another doubt; inactive = no such curve, though single readings can be large; an effect the other way counts as inactive or inconclusive.

SMILES	TDP1 cell noCPT	IL-1B inflam inh	TDP1 cell CPT	HT1080-NT tox	HT1080 IDH1KD tx	12-LOX inh
O=C(Nc1ccc2oc(-c3cccnc3)nc2c1)c1ccc([N+](=O)[O-])o1	8.2µM	/	6.51µM	?	?	.
CCOC(=O)/C(C#N)=C/c1cc2ccc(C)cc2nc1Cl	2.9µM	.	4.1µM	.	.	.
Cc1noc(/C=C/c2ccco2)c1S(=O)(=O)N1CCC(C(=O)NC(C)c2ccccc2)CC1 (stereo not drawn)	?	.	.	.	.	.
O=C(c1cc(-c2ccc3c(c2)OCO3)on1)N1CCCCC1	.	.	.	.	.	.
COCCn1c(SCc2cccnc2)nnc1-c1c[nH]c2ccccc12	.	.	.	.	.	.
COc1cc(OC)c2c(-c3ccccc3)cc(=O)oc2c1C(CCN1CCCC(C)C1)c1ccc(N(C)C)cc1 (stereo not drawn)	20.6µM	.	?	.	.	.
CCOC(=O)C1(Cc2ccccc2)CCN(Cc2cnn(C(C)C)c2)CC1	.	.	.	.	.	.
CCCCOC(=O)c1c(C)oc2ccc(NS(=O)(=O)c3ccc4c5c(cccc35)C(=O)N4)cc12	18µM	.	?	.	.	?
C=C(C)Cn1c(SCC(=O)O)nc2c1c(=O)n(C)c(=O)n2C	/	/	/	/	/	.
COc1ccc2c(CNCCc3cccs3)c(C(=O)O)n(Cc3cccc(F)c3)c2c1	?	/	?	/	/	.
O=C1CC2(CCCCC2)CC(=O)O1	/	/	/	/	/	.
CN(Cc1ccccc1)C(=O)COc1ccc(N(C)S(=O)(=O)c2ccc(F)cc2)cc1	14.6µM	.	16.4µM	.	.	.
O=C(Nc1sc2c(c1C(=O)O)CCC2)c1cccs1	.	.	.	.	.	.
COc1cccc(N2CCN(C(=O)c3oc4ccccc4c3NC(=O)CCc3cc(OC)no3)CC2)c1	?	.	.	.	.	.
CCOc1cc(=O)n2c(c1C(=O)Nc1cc(Cl)ccc1OC)CCCC2	/	/	/	/	/	.
CC(C)(C)OC(=O)COc1ccc2c(=O)c(-c3ccccc3)coc2c1	/	/	/	/	/	.
COC(=O)Cc1c(C)c2ccc(OCc3cccc(Cl)c3)c(C)c2oc1=O	/	/	/	/	/	.
CNC(=O)N1CCC(C2CCN(C(=O)c3ccc4ccccc4n3)C2)CC1 (stereo not drawn)	/	/	/	/	/	.
CC(NC(=S)NC(=O)c1cccs1)c1ccccc1 (stereo not drawn)	18µM	?	.	.	.	25µM
CC(Nc1nc(-c2ccccc2F)nc2ccccc12)c1ccccc1 (stereo not drawn)	?	-90	.	.	.	.
Cc1ccc2c(c1)cc(CN(Cc1ccc3c(c1)OCO3)S(=O)(=O)c1ccccc1)c1nnnn12	21µM	.	?	.	.	.
CCOc1ccc(C(=O)Nc2nnc(SCc3cc(=O)c4cc(C)ccc4[nH]3)s2)cc1	.	/	.	/	/	.
O=C(CSc1cccc[n+]1[O-])Nc1ccccc1C(F)(F)F	.	.	.	.	.	.
Cc1ccc(C(C[N+](=O)[O-])Sc2ccc(N)cc2)cc1 (stereo not drawn)	6.5µM	/	4.1µM	?	16µM	.
COc1ccc(-c2cccc(NS(=O)(=O)c3ccc([N+](=O)[O-])cc3)c2)nn1	?	.	?	.	.	.
SMILES	TDP1 cell noCPT	IL-1B inflam inh	TDP1 cell CPT	HT1080-NT tox	HT1080 IDH1KD tx	12-LOX inh
C/C(=N/Nc1ccc(S(N)(=O)=O)cc1[N+](=O)[O-])c1cccc(Br)c1	/	/	/	/	/	.
N/C(=N\OC(=O)CC(c1ccccc1)c1ccccc1)c1cccnc1	?	?	11.6µM	?	?	.
Cc1[nH]n(-c2ccccc2)c(=O)c1/C=N/NC(=O)COc1ccccc1[N+](=O)[O-]	4.6µM	.	5.8µM	?	?	?
COc1ccc(CC(=O)Nc2sc3c(c2C(=O)Nc2cccc(Cl)c2)CCCCC3)cc1	?	/	?	/	/	.
COc1cc(-c2ccc(C)cc2)nc2ccc(C(=O)N3CCCC3)cc12	/	/	/	/	/	.
CC1CCCN1c1ccc(C(=O)N2CCC(Oc3cccnc3)CC2)cn1 (stereo not drawn)	/	/	/	/	/	.
CCc1cc(-c2nnn(CCC3COCCO3)c2C(C)(C)O)ccc1-c1cn(CCc2c[nH]c3ccccc23)nn1 (stereo not drawn)	11.6µM	.	20.6µM	.	?	.
CCn1c(=O)n(CC)c2cc(Sc3ccccc3)c(NC(=O)c3cccc(F)c3)cc21	/	/	/	/	/	.
CN1CCCN(Cc2nc(-c3cccc(C(F)(F)F)c3)no2)CC1	16.4µM	.	?	.	.	.
CCOC(=O)C1=C(C)Nc2ccccc2N=C1NC(=O)c1cccc(S(=O)(=O)N(C)C)c1	.	.	.	.	.	.
O=C(N/N=C/c1cccn1-c1ccc([N+](=O)[O-])cc1)c1cccnc1	26µM	.	13µM	.	?	.
COc1ccc(NC(=O)c2cc(C3CCCCN3C(=O)c3cc(F)ccc3C)on2)c(C)c1 (stereo not drawn)	8.2µM	.	12µM	.	.	.
COc1ccc(NC(=O)C2(n3cnnn3)CCCCC2)cc1	/	/	/	/	/	.
CC(=O)N1N=C(c2ccc(Cl)cc2)CC1c1ccco1 (stereo not drawn)	?	.	16µM	.	.	.
COc1cccc(N=Cc2nc(-c3ccccc3)oc2OC(C)=O)c1	.	.	.	.	.	.
